Screening data: PubChem BioAssay, several laboratories
In the library only some 2.8% were active in any assay of this set; here they are far more common.
Peg3 promoter: Peg3 promoter activity inhibition. 360,000 tested, 1.7% active. AID 588405. HeLa PEG-Prom luciferase reporter, luminescence, overnight. inhibition, % at 20 µM;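 active = inhibition of at least 50% at 20 µM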
KKLEB cytotox: counter-screen for CF NF-kB inhibitors: cytotoxicity. KKLEB CF airway cells viability, ATPlite luminescence, overnight; active compounds read low; cells stimulated with P. aeruginosa culture filtrate. 360,000 tested, 0.36% active. AID 602141. activity change (cytotoxicity), % at 5 µM;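 active = corrected activity change at or below -50% at 5 µM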
HIF-2a block: blocks HIF-2a reporter activity. 360,000 tested, 0.72% active. 786-0 RCC cells HIF-2a reporter, luciferase luminescence, overnight. inhibition, % at 18.8 µM;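 active = inhibition of the luminescence signal of 40% or more relative to plate controls, in a single-dose primary screen at 18.75 µM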
TRPM1 prom inh: reduces MITF-dependent TRPM1 promoter luciferase signal | 330,000 tested, 0.83% active | SK-MEL-5 TRPM1 promoter luciferase, 24 h | inhibition, % at 12.5 µM | AID 488899;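 active = mean inhibition across replicates of 60% or more, whatever share of single replicates reaches that level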
Shn3 3UTR inh: Schnurri-3 reporter inhibition in Clone20 osteoblasts | 360,000 tested, 0.52% active | AID 588674 | inhibition, % at 12.5 µM | Clone20 osteoblast Shn3 3'UTR firefly luciferase, 24 h;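 active = mean inhibition of at least 75% with every replicate also reaching 75%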;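 also: 0% = median of neutral control wells and 100% = pilot-screen positive control compound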
CF NFkB inh: blocks PAF-induced NF-kB reporter in cystic fibrosis cells; KKLEB NF-kB-GFP reporter, GFP fluorescence overnight; inhibition, % at 5 µM; 360,000 tested, 0.86% active;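 active = at least 50% inhibition at 5 µM, scaled per plate between neutral and stimulator controls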;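 also: PAF is a Pseudomonas aeruginosa culture filtrate used as stimulus; plate controls were PAF-stimulated DMSO wells for no effect and unstimulated DMSO wells for full effect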
CF NFkB conf: confirmation of cystic fibrosis induced NF-kB inhibitors; shares compounds with CF NFkB inh; KKLEB CF airway cells, PAF-induced NF-kB-GFP fluorescence, overnight; AID 602472; 1,300 tested, 64% active; inhibition, % at 5 µM; in the data active = inhibition above about 40%;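 also: stimulus PAF is a Pseudomonas aeruginosa filtrate and not platelet activating factor; plate controls were DMSO wells with stimulus for no effect and unstimulated DMSO wells for full effect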
An asterisk follows results filed as active; ? = inconclusive; . = not tested or not shown.

SMILES | Peg3 promoter | KKLEB cytotox | HIF-2a block | TRPM1 prom inh | Shn3 3UTR inh | CF NFkB inh | CF NFkB conf
Clc1ccc(Cn2ncc3c(N4CCN(c5ccccc5)CC4)ncnc32)cc1 | 92* | -36 | -29 | . | 26 | 91* | 100*
O=C(N/N=C/c1cccc([N+](=O)[O-])c1)c1cc(-c2ccccc2)nc2ccccc12 | 24 | -25 | 8 | 8 | 5 | 4 | .
Fc1ccc(-n2cc(-c3ccccc3)c3c(N4CCOCC4)ncnc32)cc1 | 54* | -2 | 17 | 8 | 27 | 86* | 104*
COc1cc([C@H]2Oc3cc([C@H]4Oc5cc(O)cc(O)c5C(=O)[C@@H]4O)ccc3O[C@@H]2CO)ccc1O | -7 | -1 | 1 | 0 | -5 | 20 | .
CN(C)C(=O)CSc1ncnc2scc(-c3ccccc3)c12 | 13 | -5 | 13 | 6 | 6 | 9 | .
CC(=O)OCC(=O)C1(O)CCC2C3CC(C)C4=CC(=O)C=CC4(C)C3C(O)CC21C (stereo not drawn) | -18 | 45 | 18 | . | 28 | 65* | 4
C[C@H](CO)N1C[C@H](C)[C@@H](CN(C)S(=O)(=O)c2ccccc2F)Oc2ncc(Br)cc2C1=O | 3 | -7 | -10 | . | -7 | 2 | .
Cn1nc(SCc2ccccc2)c(=O)[nH]c1=O | -14 | -8 | 7 | . | -23 | 10 | .
CN(CC(=O)Nc1ccccc1Cl)C(=O)COC(=O)c1nc(Cl)c(Cl)c(Cl)c1Cl | 105* | -42 | 38 | 74* | 3 | 87* | -100
COc1cccc(Nc2nc(C(C)N)cs2)n1 (stereo not drawn) | 6 | 14 | 10 | . | 9 | -28 | .
CCCCN(CCCC)c1ncnc2nc[nH]c12 | 6 | -19 | 34 | -3 | 18 | 53* | 70*
O=C(Cc1ccc(Br)cc1)Nc1ccc2[nH]ncc2c1 | 5 | -45 | 17 | -3 | 13 | 53* | 15
CCC(=O)Nc1ccc(SC#N)cc1C | 7 | -1 | 25 | 5 | 23 | -11 | .
CC1Sc2ccc(Cl)cc2-c2nc(N)ncc21 (stereo not drawn) | 9 | -24 | 28 | 6 | -28 | 66* | 77*
Cc1nc2sc3c(NCc4ccco4)ncnc3c2c2c1COC(C)(C)C2 | -3 | -30 | 19 | -11 | 6 | 72* | 37
COc1nc(=O)n(C2C=CC(=O)O2)cc1F (stereo not drawn) | 27 | -18 | -4 | . | 6 | 87* | 23
O=C(Nc1ccccc1)C1=C[C@@H](c2csc3ccccc23)C[C@@H](OCc2ccc(CO)cc2)O1 | 17 | -2 | 9 | 16 | 20 | 1 | .
C[C@@H]1COC(=O)[C@H](Cc2ccc(F)cc2)C/C=C\C[C@@H](CC(=O)N[C@H](CO)Cc2ccccc2)C(=O)N1 | -8 | -4 | 2 | -1 | -5 | -2 | .
CC(=O)NC12CC3CC(C1)CC(C(=O)N1CCN(S(=O)(=O)c4ccccc4C#N)CC1)(C3)C2 | -8 | 4 | -9 | -25 | -4 | 0 | .
O=c1c2cc(F)ccc2sn1-c1ccccc1Cl | 24 | -10 | -1 | . | 29 | 51* | 31
C=CC[C@@H](CC(=O)N[C@H](CO)Cc1ccccc1)C(=O)NC[C@H](OC(=O)[C@@H](CC=C)Cc1ccc(F)cc1)c1ccccc1 | 79* | -41 | -2 | -7 | -59 | 54* | 63*
C=CCN(Cc1ccc(OC)c(OC)c1)C(=O)c1cc2cc(F)ccc2[nH]1 | -13 | -16 | -13 | 3 | 2 | 17 | .
Cn1nc(C2CC2)cc1NC(=O)C1(C)CCN1C(=O)Cc1ccc(-c2ccccc2)cc1 (stereo not drawn) | 30 | -7 | 6 | . | 39 | 4 | .
Cc1ccc2c(c1)C(=O)C(=O)N2Cc1ccc(Br)cc1 | -26 | -22 | -8 | 17 | -6 | 62* | 81*
CCN1CCN(Cc2ccc(NC(=O)c3ccc(C)c(NC(=O)C(=O)c4c[nH]c5ccccc45)c3)cc2C(F)(F)F)CC1 | 97* | -10 | 11 | 82* | ? | 70* | 71*
SMILES | Peg3 promoter | KKLEB cytotox | HIF-2a block | TRPM1 prom inh | Shn3 3UTR inh | CF NFkB inh | CF NFkB conf
CC(C)c1onc(C(=O)N2CCN(c3ccccc3)CC2)c1[N+](=O)[O-] | -8 | 0 | 0 | -2 | 7 | 23 | .
CC(C)n1cnc2c(NCc3ccc(S(N)(=O)=O)cc3)nc(NCc3ccc(S(N)(=O)=O)cc3)nc21 | -11 | -3 | 4 | 8 | -3 | -12 | .
COc1cc(S(=O)(=O)n2cnc3ccccc32)ccc1Br | 8 | -1 | 13 | 3 | 5 | -5 | .
CC(C)c1nc(SCC(=O)N2CCCc3ccccc32)c2c(=O)n(C)c(=O)n(C)c2n1 | 63* | -8 | 0 | . | 32 | 64* | 12
Cc1ccc(-c2noc(CCC(=O)NC3CC3)n2)cc1 | -59 | 1 | -79 | -56 | -5 | -5 | .
Cc1cc(NS(=O)(=O)c2ccc(NC(=O)c3ccc([N+](=O)[O-])cc3)cc2)nc(C)n1 | -6 | -1 | -2 | . | -6 | 10 | .
COc1ccc([N+](=O)[O-])cc1N(CC(=O)N1CCN(Cc2ccccc2)CC1)S(C)(=O)=O | 17 | -1 | 20 | -2 | 1 | -15 | .
C=C1C(=O)[C@]23C[C@H]1CC[C@H]2[C@]1(C)[C@@H](O)CC[C@@](C)(C(=O)O)[C@H]1C[C@@H]3O | -8 | 8 | 2 | . | 49 | 84* | 83*
COC(=O)c1c(C)n(-c2ccccc2)c2ccc(O)cc12 | 22 | 7 | 9 | 6 | 19 | 26 | .
CC(C)(C)OC(=O)NCC(=O)Oc1cc2oc(=O)cc(-c3ccccc3)c2cc1Cl | 6 | 1 | 13 | -16 | 1 | 53* | 90*
O=c1oc(-c2ccccc2)cc2ccccc12 | -279 | 2 | -264 | . | -55 | -68 | .
Cc1cc(Nc2ccccc2C(=O)O)n2ncnc2n1 | -4 | -6 | 2 | . | -15 | -11 | .
CCc1nc(Cl)c(C#N)c2c1CCCC2 | -19 | 0 | 28 | -8 | 25 | 55* | 75*
O=C(COC(=O)Cc1ccccc1F)Nc1cccc(S(=O)(=O)NC2=NCCCCC2)c1 | 22 | -2 | 18 | -3 | -9 | -14 | .
CCc1cc2c(-c3ccccc3)cc(=O)oc2cc1OC(C)C(C)=O (stereo not drawn) | -8 | -13 | -24 | -17 | 17 | 22 | .
O=C(CCc1ccccc1)N=C1SC2CS(=O)(=O)CC2N1Cc1ccccc1 (stereo not drawn) | 7 | -9 | 2 | 10 | -2 | 50* | 22
COc1cccc(CN(C)C(=O)CSc2nc3ccccc3[nH]2)c1OC | -58 | -2 | -87 | -12 | -1 | 4 | .
